FEN1 inhibitor = qHTS Assay for the Inhibitors of Human Flap endonuclease 1 (FEN1); P39748; Potency, µM (doses to about 114 µM), inactives show top-dose activity change, negative = inhibition, most hits filed as inhibitors; Recombinant FEN1 flap cleavage, fluorescence, 15 min; actives 0.35% (n = 390,000); AID 588795, 2011; also: potency is read from the fitted curve at half-maximal effect; nearly all actives have a fitted effect of over 65% in size
Target sequence (P39748 whole entry, looked up): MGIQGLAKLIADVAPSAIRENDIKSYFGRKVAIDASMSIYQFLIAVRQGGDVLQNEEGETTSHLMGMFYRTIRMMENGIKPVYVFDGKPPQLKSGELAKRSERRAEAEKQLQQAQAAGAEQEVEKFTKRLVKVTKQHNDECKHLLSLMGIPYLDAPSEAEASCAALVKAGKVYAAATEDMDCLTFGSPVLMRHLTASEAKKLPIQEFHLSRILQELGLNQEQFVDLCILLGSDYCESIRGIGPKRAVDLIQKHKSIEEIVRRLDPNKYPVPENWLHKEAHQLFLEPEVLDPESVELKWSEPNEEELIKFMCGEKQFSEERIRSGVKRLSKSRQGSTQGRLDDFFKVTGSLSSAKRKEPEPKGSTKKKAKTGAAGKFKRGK
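Potency values derive from four-parameter Hill fits of normalized qHTS data. The reaction used 10 nM FEN1 preincubated 15 min at room temperature with compound, then 50 nM DNA substrate, read at 0 and 15 min.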
Tb PGK inh = qHTS Assay to Find Inhibitors of Phosphoglycerate Kinase | actives 0.043% (n = 380,000) | Potency, µM (top dose mostly 57.5 µM), inactives show at the highest dose activity change, negative = inhibition, hits mostly inhibitors | AID 602233, 2012 | PGK/GAPDH coupled, Kinase-Glo luminescence, 60 min; also: potency is read from the fitted curve at half-maximal effect; nearly all actives have a fitted effect of over 60% in size
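Luminescent ATP detection (Kinase-Glo Plus) follows a 60-minute room-temperature incubation, with wells lacking PGK as controls. Buffer: 100 mM TEA (pH 7.6), 5 mM MgCl2, 0.01% Tween-20. Coupling enzyme GAPDH (100 nM final) supplies unstable 1,3-BPG in-well.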
WRN helicase inh = qHTS for Inhibitors of WRN Helicase; Bifunctional 3'-5' exonuclease/ATP-dependent helicase WRN (Homo sapiens), Q14191; WRN helicase unwinding, fluorescent forked duplex, kinetic; Potency, µM (titrated, usually from 114 µM), inactives show at the top dose activity change, negative = inhibition, hits mostly inhibitors; actives 0.46% (n = 360,000); AID 651768, 2012; also: potency is read from the fitted curve at half-maximal effect; nearly all actives have a fitted effect of over 55% in size
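Fluorescence dequenching readout, ex 525 nm/em 598 nm, kinetic mode: forked duplex DNA (100 nM final) with adjacent fluorophore and quencher unwound by WRN (20 nM final) with 2 mM ATP. Compound preincubation 15 min, room temperature.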
Tb PFK inh = qHTS Assay to Find Inhibitors of T. brucei phosphofructokinase; ATP-dependent 6-phosphofructokinase (Trypanosoma brucei brucei), O15648; T. brucei PFK, ADP-Glo luminescence; Potency, µM (highest dose often 57.5 µM), for the others: at the top dose activity, negative = inhibition, usual class: inhibitors; actives 0.17% (n = 330,000); AID 485367, 2010;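 also: potency is read from the fitted curve at half-maximal effect; 0% = uninhibited 1x PFK enzyme wells and -100% = no-enzyme wells; nearly all actives have a fitted effect of over 60% in size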
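Luminescent ADP detection (ADP-Glo, two-step: ATP depletion then ADP-to-ATP conversion for luciferase) reported PFK activity after 45 min room-temperature reaction of 1.25 nM enzyme with 0.5 mM F6P and 0.1 mM ATP at pH 8.0.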
PI5P4Ka inh = qHTS for Inhibitors of phosphatidylinositol 5-phosphate 4-kinase (PI5P4K); Phosphatidylinositol 5-phosphate 4-kinase type-2 alpha (Homo sapiens), P48426; max response, %; actives 1.2% (n = 330,000); AID 652105, 2013; PI5P4Kalpha enzyme, ADP-Glo luminescence, 60 min; active compounds read low; active = max response of -50% or lower; inconclusive = between -30% and -50%; inactive = -30% or higher; also: value at the top dose of about 77 µM
Target sequence (P48426 whole entry, looked up): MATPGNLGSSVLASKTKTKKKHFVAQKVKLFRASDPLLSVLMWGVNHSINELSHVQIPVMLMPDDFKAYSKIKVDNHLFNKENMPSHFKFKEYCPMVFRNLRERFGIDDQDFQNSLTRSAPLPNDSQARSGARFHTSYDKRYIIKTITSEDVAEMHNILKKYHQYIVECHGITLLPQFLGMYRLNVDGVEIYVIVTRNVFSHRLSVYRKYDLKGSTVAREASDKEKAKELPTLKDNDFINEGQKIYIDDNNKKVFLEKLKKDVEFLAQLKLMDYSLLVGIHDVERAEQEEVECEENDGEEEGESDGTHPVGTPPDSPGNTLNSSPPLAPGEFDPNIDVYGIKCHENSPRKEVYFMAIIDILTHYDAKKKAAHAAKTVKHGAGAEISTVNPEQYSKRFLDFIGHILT
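Reactions run in 0.038 M HEPES pH 7.4, 0.28 mM EGTA, 0.1% CHAPS and 5% DMSO, with PI5P4Kalpha, substrate, compound and 5 microM ATP final, one hour at room temperature. Readout is ADP-Glo luminescence.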
TDP1 inh = qHTS Assay for Inhibitors of Tyrosyl-DNA Phosphodiesterase (TDP1). actives 0.28% (n = 350,000). Tyrosyl-DNA phosphodiesterase 1 (Homo sapiens), Q9NUW8. recombinant TDP1, AlphaScreen DNA substrate cleavage. Potency, µM (titrated, usually from 130 µM), without a hit: at the highest dose activity change, negative = inhibition, most hits filed as inhibitors. AID 485290, 2010; also: potency is read from the fitted curve at half-maximal effect; nearly all actives have a fitted effect of over 40% in size
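Compounds were preincubated with Tdp1 (1 nM final) for 15 min at room temperature before substrate (15 nM final) started a 5 min reaction; beads (10 ug/ml final) were then added for 10 min before AlphaScreen detection.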
Numbers without * were called inactive; i = inactive; u = inconclusive; x = no result given; [ ] = dose if it differs, or a comment. In the library only some 1.5% were active in any assay of this set; here they are far more common. Unless noted, calls follow the shape of the dose curve; as a rule, active = well fitted curve in the direction sought with a large enough effect; inconclusive = small, poorly fitted or top-dose-only effect, or another doubt; inactive = no such curve, though single readings can be large; an effect the other way counts as inactive or inconclusive. Unless noted, % is scaled to controls: 0 for no effect and ±100 for the full control effect.

SMILES	FEN1 inhibitor	Tb PGK inh	WRN helicase inh	Tb PFK inh	PI5P4Ka inh	TDP1 inh
CCOC(=O)c1sc(=S)n(-c2ccccc2)c1NC(C)=O	79.4µM*	i	u	0.9%	u	x
COc1ccc(/C=C(/C#N)c2nc(-c3ccc(-c4ccccc4)cc3)cs2)cc1	-5.0%	-5.8%	x	x	x	2.2%[12.3 µM]
NS(=O)(=O)c1ccc(NNC(=O)c2ccccc2)cc1	18.7%	5.5%	-7.6%	-18.2%	7.7	x
CSc1ccc(/C=C/c2ccnc3ccccc23)cc1	-7.7%	x	x	x	x	x
CN1CCN(C(=O)/C=C/c2ccc([N+](=O)[O-])o2)CC1	15.7%	4.6%	2.7%	-3.6%	2.2	x
S=c1[nH]nc(-c2ccncc2)n1/N=C/C=C/c1ccco1	u	-5.9%	u	u	u	x
O=C(O)c1ccc(-c2nc3ccccc3s2)o1	-2.3%	-3.8%	4.4%	14.0%	-24.0	x
O=CNc1cc(-c2ccc(C(=O)NC3CC3)cc2)cn2c(-c3ccccc3)cnc12	x	x	-21.2%	x	-24.0	x
COc1cccc(Cn2ncc3c4sc(S(C)=O)cc4n(C)c3c2=O)c1 (centres undefined)	x	x	x	x	x	2.2%
O=C(Cc1nnc(NC(=O)c2ccccc2)s1)N/N=C\c1ccc(O)c(O)c1	u	u	17.8µM*	-18.2%	-74.5*	x
CC(=O)c1ccc[n+](CC(=O)c2ccc(F)cc2)c1	0.9%	x	x	x	x	x
CC1=C(C(=O)OCc2ccccc2)C(c2ccc([N+](=O)[O-])cc2)NC(=O)N1CCCCCC(=O)O (centres undefined)	2.4%	i	-0.6%	-4.6%	u	3.9%
Cc1nc(S/C(=C/c2ccc(OCc3ccc(C(=O)O)cc3)cc2)C(=O)O)n[nH]1	u	-12.7%	u	20.1%	u	12.6µM*
O=C(NCc1ccc(Cl)cc1)c1ccc(NC(=O)N2CC3CCCN3c3ccccc32)cc1 (centres undefined)	-2.0%	10.0%	x	x	x	12.7%
O=C1NC(=S)N/C1=C/c1cccc([N+](=O)[O-])c1O	-11.7%	-5.8%	-17.6%	-1.3%	-89.1*	2.0%
Cc1ccc(C(=O)NCCOc2cccc(C)c2)cc1	-1.3%	-2.2%	u	1.3%	6.0	2.7%
COc1ccc(CN(Cc2ccccc2)C(=O)c2ccccc2O)cc1COc1ccc(NC(C)=O)cc1	x	x	x	x	x	-12.5%
C=CCn1c(=O)/c(=C/c2ccsc2)s/c1=C(\C#N)C(=O)NCCN1CCOCC1	-2.1%	i	-16.3%	x	-1.2	x
COC(=O)C1=C(C)N(CCCC(=O)O)C(=O)NC1c1ccccc1OS(=O)(=O)c1ccccc1[N+](=O)[O-] (centres undefined)	-6.9%	-0.6%	-1.4%	x	-83.9*	x
O=c1c2ccc(F)cc2sn1-c1ccccc1	x	-7.9%	-7.0%	x	-108.3*	x
Nc1c(Br)cc2c([nH]c(=O)c3ccccc32)c1Br	-6.7%	-15.9%	-27.6%	x	-66.4*	x
O=c1c2cc(F)ccc2sn1-c1ccccc1Cl	x	-14.4%	3.4%	x	-84.0*	x
O=[N+]([O-])c1cc(Cl)cc(/C=N/NC(=S)Nc2ccc(S(=O)(=O)N3CCOCC3)cc2)c1O	u	-5.6%	-31.9%[11.6 µM]	0.7%	-85.0*	12.3%
Cc1ccc(Nc2c(-c3ccc(C)s3)nc3cccc(C)n23)cc1	-9.0%	x	x	x	x	5.6%
Cc1nc(N=Nc2cc(S(=O)(=O)O)c3cc([N+](=O)[O-])cc(S(=O)(=O)O)c3c2)c(COP(=O)(O)O)c(C=O)c1O	7.52µM*	x	x	x	x	u
SMILES	FEN1 inhibitor	Tb PGK inh	WRN helicase inh	Tb PFK inh	PI5P4Ka inh	TDP1 inh
CC(C)(C)n1ncc2c(=O)n(Cc3ccc(C#N)c(F)c3)cnc21	-2.6%	x	x	x	x	x
Cc1cccc(/C=C/c2cccs2)n1	-3.5%	x	x	x	x	x
O=C1NC(=Nc2cccc(O)c2)S/C1=C\c1cccc([N+](=O)[O-])c1	-12.5%	-2.5%	-21.8%	2.7%	-69.8*	x
O=C(CSc1nnc(SCc2ccccc2)s1)N/N=C/c1c[nH]c2ccccc12	-18.3%	-4.6%	u	0.7%	-3.6	10µM*
Clc1ccc(Cn2c3c(c4ccccc42)CCc2cc4ccccc4nc2-3)cc1	8.0%	x	x	x	x	-13.8%
O=S1(=O)N=C(Oc2ccccc2Br)c2ccccc21	x	x	x	x	x	3.3%
O=C(CSc1nnc(SCc2ccccc2)s1)N/N=C/C=C\c1ccco1	u	-23.9%	u	-13.3%	-81.9*	u
O=C(O)c1cc(-c2ccco2)nc2ccccc12	39.8µM*	u	u	1.2%	-27.6	x
N#CC1=C(N)Oc2n[nH]c(-c3cccnc3)c2C1c1cc(F)ccc1F (centres undefined)	0.9%	-1.3%	-11.8%	1.1%	-54.2*	0.0%
O=C(NCCO)c1cc2ccccc2cc1O	0.5%	-5.9%	-6.4%	-7.4%	x	2.2%
CCOC(=O)C1=C(C)N(CCCC(=O)O)C(=O)NC1c1ccc(OC)cc1 (centres undefined)	1.9%	i	-3.9%	-0.6%	-70.6*	5.3%
COc1ccc(OCCOc2ccc(/C=C3\C(=N)N4N=C(C)SC4=NC3=O)cc2)cc1	-6.7%	-10.0%	9.3%	-10.0%	-8.0	35.5µM*
O=C(N/N=C/c1ccc(F)cc1)c1cc(-c2ccco2)nc2ccccc12	79.4µM*	u	39.8µM*	-5.2%	-110.6*	x
COc1cc2c(NC3CCN(C)CC3)nc(N3CCCN(C)CC3)nc2cc1OCC1CCNCC1	10µM*	x	x	x	x	x
C#CCOCCOCCOCCNc1nc(N2CCN(C(=O)CCCCCCCCCCNC(=O)Cn3cc(CCCCCN)nn3)CC2)nc(N2CCN(C(=O)CCCCCCCCCCNC(=O)[C@H]([C@@H](C)CC)n3cc(CCCCCN)nn3)CC2)n1	u	1.2%	56.2µM*	-5.9%	u	6.3%

Compound activity from PubChem BioAssay.
